Reference: ChEMBL document CHEMBL1961873, “Compounds: GSK PKIS; Assays: Nanosyn kinase panel” (2012)

Tests used:
[1] = target: T1, Mitogen-activated protein kinase 12 (Homo sapiens) (UniProt P53778); details: at 1 µM;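 further: values are averaged p38gamma kinase inhibition readings, compounds tested at 1 µM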
T1 sequence (whole entry): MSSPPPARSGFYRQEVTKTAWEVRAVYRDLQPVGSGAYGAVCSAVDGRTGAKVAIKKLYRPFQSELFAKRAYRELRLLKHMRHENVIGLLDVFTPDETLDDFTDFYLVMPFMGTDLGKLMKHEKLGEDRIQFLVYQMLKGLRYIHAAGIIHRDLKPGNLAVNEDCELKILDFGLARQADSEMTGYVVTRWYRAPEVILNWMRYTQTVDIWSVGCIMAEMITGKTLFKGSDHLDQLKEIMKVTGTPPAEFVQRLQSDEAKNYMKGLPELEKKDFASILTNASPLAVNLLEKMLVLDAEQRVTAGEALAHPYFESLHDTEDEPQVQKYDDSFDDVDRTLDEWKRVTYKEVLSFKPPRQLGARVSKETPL

[2] = target: SRSF protein kinase 1 (Homo sapiens) (UniProt Q96SB4); details: at 0.1 µM
[3] = target: SRSF protein kinase 1 (Homo sapiens) (UniProt Q96SB4); details: at 1 µM
[4] = target: Phosphatidylinositol 4,5-bisphosphate 3-kinase catalytic subunit alpha isoform (Homo sapiens) (UniProt P42336); details: at 0.1 µM
[5] = target: Phosphatidylinositol 4,5-bisphosphate 3-kinase catalytic subunit alpha isoform (Homo sapiens) (UniProt P42336); details: at 1 µM
[6] = target: T2, Phosphatidylinositol 4,5-bisphosphate 3-kinase catalytic subunit delta isoform (Homo sapiens) (UniProt O00329); details: at 0.1 µM
T2 sequence (whole entry): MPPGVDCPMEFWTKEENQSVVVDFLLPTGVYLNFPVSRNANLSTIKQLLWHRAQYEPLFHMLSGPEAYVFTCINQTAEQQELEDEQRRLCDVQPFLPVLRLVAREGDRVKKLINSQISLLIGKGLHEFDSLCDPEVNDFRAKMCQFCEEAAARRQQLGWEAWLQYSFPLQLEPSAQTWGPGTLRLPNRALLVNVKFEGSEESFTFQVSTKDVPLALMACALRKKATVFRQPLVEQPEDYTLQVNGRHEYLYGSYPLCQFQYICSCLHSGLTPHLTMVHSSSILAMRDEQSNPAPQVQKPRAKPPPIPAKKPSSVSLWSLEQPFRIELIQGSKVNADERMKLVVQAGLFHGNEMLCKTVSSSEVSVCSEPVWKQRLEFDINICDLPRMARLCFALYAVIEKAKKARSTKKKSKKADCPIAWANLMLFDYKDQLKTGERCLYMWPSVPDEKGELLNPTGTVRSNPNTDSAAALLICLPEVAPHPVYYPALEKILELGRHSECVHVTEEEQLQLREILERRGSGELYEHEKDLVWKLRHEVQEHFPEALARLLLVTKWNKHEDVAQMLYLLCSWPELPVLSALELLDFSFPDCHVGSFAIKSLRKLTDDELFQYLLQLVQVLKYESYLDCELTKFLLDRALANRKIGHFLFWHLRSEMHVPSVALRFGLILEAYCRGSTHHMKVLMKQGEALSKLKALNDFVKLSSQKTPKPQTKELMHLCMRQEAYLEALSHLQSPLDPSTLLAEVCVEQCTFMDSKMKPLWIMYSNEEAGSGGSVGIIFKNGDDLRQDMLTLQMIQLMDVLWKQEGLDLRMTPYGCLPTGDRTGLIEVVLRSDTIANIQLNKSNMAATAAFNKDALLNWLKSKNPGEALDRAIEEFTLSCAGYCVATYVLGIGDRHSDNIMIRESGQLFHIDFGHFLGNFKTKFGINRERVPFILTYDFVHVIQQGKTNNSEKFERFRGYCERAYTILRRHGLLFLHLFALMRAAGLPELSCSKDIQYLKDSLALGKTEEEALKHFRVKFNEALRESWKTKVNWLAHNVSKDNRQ

[7] = target: T2, Phosphatidylinositol 4,5-bisphosphate 3-kinase catalytic subunit delta isoform (Homo sapiens); details: at 1 µM
[8] = target: Phosphatidylinositol 4-kinase beta (Homo sapiens) (UniProt Q9UBF8); details: at 0.1 µM
[9] = target: Phosphatidylinositol 4-kinase beta (Homo sapiens) (UniProt Q9UBF8); details: at 1 µM
[10] = target: Sphingosine kinase 1 (Homo sapiens) (UniProt Q9NYA1); details: at 0.1 µM
[11] = target: Sphingosine kinase 1 (Homo sapiens) (UniProt Q9NYA1); details: at 1 µM
[12] = target: T3, Sphingosine kinase 2 (Homo sapiens) (UniProt Q9NRA0); details: at 0.1 µM
T3 sequence (whole entry): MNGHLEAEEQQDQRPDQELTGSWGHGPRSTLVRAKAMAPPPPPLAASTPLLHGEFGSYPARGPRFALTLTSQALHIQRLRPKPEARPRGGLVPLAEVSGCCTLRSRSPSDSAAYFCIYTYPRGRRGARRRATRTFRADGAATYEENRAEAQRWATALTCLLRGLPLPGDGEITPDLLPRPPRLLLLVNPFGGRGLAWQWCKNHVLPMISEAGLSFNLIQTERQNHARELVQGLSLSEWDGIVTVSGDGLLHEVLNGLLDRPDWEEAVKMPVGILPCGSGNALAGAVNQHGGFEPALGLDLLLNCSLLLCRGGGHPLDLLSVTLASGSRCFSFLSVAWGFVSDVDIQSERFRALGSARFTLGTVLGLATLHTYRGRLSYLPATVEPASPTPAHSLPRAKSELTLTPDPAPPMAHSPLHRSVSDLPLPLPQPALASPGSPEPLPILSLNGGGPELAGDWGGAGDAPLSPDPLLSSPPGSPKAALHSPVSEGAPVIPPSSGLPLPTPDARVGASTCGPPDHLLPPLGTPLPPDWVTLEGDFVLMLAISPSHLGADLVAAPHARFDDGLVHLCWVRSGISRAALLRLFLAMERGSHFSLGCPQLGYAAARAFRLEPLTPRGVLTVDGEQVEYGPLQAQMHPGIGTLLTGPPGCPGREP

[13] = target: T3, Sphingosine kinase 2 (Homo sapiens); details: at 1 µM
[14] = target: Casein kinase II subunit alpha (Homo sapiens) (UniProt P68400); details: at 0.1 µM
[15] = target: Casein kinase II subunit alpha (Homo sapiens) (UniProt P68400); details: at 1 µM
[16] = target: T4, Inhibitor of nuclear factor kappa-B kinase subunit alpha (Homo sapiens) (UniProt O15111); details: at 0.1 µM
T4 sequence (whole entry): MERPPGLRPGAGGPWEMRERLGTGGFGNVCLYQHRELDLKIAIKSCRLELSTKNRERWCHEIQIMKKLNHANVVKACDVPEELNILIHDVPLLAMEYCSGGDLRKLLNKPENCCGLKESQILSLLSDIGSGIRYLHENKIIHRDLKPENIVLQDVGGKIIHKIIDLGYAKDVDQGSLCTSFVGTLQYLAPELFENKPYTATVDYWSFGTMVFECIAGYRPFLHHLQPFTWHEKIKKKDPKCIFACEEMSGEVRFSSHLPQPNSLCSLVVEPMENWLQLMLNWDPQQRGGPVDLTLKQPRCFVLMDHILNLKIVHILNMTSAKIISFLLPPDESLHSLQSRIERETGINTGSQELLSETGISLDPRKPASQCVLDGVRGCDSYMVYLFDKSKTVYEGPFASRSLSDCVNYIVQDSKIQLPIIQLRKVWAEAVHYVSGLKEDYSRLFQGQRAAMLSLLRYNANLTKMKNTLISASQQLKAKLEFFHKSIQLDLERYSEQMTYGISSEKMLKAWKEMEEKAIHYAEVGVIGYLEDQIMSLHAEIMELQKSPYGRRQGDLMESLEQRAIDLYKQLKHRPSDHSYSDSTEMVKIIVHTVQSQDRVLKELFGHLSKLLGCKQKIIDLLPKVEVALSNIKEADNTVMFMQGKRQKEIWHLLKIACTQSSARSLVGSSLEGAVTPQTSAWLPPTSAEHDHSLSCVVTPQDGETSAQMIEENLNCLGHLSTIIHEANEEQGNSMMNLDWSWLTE

[17] = target: T4, Inhibitor of nuclear factor kappa-B kinase subunit alpha (Homo sapiens); details: at 1 µM
[18] = target: T5, Inhibitor of nuclear factor kappa-B kinase subunit beta (Homo sapiens) (UniProt O14920); details: at 0.1 µM
T5 sequence (whole entry): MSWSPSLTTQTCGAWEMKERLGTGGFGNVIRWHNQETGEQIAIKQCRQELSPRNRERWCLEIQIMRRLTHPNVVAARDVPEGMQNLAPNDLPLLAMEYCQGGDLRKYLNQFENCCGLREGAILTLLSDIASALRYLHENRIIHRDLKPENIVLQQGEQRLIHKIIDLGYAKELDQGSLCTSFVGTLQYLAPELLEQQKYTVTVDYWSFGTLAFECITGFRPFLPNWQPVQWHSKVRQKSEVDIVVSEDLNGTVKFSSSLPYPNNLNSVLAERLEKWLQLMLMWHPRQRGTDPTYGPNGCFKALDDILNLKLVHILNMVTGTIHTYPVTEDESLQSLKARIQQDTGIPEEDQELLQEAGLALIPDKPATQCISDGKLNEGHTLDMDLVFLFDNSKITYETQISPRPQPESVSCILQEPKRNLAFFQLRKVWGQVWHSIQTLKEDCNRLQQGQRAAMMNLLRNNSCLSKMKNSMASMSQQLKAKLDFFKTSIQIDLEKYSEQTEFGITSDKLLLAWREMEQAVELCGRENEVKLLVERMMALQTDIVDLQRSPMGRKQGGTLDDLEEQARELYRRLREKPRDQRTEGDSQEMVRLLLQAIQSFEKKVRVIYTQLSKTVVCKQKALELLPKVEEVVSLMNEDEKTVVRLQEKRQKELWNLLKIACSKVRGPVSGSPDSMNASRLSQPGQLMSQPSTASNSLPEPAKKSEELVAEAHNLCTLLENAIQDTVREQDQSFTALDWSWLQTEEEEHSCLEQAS

[19] = target: T5, Inhibitor of nuclear factor kappa-B kinase subunit beta (Homo sapiens); details: at 1 µM
[20] = target: T6, Inhibitor of nuclear factor kappa-B kinase subunit epsilon (Homo sapiens) (UniProt Q14164); details: at 0.1 µM;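 further: mean inhibition of IKKε reported, from the GSK PKIS dataset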
T6 sequence (whole entry): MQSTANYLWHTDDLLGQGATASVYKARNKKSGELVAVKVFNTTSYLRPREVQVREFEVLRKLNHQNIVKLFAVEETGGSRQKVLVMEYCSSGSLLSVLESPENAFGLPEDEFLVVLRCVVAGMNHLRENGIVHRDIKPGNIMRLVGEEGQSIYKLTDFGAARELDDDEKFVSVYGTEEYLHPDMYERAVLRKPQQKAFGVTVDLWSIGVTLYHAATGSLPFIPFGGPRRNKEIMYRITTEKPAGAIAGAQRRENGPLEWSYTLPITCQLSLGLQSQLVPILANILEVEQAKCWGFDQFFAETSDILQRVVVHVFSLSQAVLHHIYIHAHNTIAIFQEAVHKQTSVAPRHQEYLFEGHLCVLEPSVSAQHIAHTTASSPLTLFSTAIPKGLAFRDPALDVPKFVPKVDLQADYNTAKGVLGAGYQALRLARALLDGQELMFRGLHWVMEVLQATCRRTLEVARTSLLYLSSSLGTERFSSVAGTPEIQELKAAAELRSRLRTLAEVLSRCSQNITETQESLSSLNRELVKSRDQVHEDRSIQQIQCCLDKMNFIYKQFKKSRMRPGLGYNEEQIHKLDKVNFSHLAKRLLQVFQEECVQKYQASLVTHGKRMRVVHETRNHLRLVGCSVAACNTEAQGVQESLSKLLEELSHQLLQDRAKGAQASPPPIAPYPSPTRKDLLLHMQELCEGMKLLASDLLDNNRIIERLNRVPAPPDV

Sequence of SRSF protein kinase 1 (Homo sapiens) (Q96SB4 whole entry, canonical isoform): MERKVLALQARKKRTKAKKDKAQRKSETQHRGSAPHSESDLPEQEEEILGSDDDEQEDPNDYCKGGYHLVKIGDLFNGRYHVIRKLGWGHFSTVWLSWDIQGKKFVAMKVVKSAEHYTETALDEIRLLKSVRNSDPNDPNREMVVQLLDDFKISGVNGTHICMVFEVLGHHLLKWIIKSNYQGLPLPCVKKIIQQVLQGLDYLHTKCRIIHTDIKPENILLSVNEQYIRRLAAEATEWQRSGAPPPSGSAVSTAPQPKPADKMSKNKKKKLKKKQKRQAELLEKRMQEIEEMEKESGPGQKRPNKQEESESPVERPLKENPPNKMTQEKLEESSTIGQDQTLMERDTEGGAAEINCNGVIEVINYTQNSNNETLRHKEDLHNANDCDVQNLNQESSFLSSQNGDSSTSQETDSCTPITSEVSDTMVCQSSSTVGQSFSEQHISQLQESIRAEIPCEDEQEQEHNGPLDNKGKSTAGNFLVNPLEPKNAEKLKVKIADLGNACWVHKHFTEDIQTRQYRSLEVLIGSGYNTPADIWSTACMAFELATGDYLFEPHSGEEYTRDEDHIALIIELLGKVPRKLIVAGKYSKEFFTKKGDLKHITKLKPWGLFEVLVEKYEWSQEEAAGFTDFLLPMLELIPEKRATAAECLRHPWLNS
Sequence of Phosphatidylinositol 4,5-bisphosphate 3-kinase catalytic subunit alpha isoform (Homo sapiens) (P42336 whole entry, canonical isoform): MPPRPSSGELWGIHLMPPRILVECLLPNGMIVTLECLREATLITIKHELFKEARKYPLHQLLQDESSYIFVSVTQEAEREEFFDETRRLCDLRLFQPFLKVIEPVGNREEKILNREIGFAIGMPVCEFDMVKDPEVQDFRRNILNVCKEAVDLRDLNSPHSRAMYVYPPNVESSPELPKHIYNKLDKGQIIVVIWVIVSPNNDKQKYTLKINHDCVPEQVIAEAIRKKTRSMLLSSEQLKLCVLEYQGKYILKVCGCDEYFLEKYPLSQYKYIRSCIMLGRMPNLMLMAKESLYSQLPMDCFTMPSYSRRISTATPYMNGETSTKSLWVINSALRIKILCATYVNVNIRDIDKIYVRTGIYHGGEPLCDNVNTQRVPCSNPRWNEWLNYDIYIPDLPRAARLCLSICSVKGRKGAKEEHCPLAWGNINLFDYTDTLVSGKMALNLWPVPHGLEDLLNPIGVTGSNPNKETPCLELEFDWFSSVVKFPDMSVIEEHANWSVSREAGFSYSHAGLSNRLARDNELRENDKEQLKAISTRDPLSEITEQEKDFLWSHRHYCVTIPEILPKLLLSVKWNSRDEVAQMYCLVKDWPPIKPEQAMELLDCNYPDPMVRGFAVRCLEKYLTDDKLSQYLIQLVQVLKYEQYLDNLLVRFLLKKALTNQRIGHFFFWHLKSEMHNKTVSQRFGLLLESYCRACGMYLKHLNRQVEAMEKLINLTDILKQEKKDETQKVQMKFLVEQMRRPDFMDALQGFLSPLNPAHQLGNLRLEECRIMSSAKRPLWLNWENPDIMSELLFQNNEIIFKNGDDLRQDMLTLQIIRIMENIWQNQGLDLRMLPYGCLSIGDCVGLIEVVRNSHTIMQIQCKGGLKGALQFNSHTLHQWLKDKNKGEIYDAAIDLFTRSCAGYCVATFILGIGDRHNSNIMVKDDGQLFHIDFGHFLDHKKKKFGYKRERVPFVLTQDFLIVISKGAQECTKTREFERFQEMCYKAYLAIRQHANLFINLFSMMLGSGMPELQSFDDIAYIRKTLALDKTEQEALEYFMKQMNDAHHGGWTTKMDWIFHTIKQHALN
Sequence of Sphingosine kinase 1 (Homo sapiens) (Q9NYA1 whole entry): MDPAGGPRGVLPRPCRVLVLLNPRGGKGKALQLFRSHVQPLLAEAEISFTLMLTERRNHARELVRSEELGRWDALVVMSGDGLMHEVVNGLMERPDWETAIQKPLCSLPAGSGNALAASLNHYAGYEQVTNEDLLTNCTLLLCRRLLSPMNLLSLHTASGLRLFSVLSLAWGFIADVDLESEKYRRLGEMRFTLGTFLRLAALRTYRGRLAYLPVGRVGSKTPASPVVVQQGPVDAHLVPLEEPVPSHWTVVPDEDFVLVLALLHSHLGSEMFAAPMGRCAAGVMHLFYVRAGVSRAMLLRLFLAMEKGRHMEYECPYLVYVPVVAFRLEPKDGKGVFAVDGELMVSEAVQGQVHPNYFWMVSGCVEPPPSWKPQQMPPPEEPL
Sequence of Casein kinase II subunit alpha (Homo sapiens) (P68400 whole entry, looked up): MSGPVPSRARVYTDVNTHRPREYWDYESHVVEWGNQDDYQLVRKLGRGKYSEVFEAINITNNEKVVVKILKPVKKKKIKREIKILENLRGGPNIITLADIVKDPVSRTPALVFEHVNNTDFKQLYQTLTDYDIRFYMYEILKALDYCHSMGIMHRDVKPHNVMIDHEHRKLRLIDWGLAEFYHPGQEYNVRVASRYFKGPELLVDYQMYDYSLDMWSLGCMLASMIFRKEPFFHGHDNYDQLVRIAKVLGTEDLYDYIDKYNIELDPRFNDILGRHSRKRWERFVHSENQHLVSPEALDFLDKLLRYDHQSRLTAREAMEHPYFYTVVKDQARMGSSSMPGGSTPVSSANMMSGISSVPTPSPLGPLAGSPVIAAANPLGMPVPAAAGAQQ
Sequence of Phosphatidylinositol 4-kinase beta (Homo sapiens) (Q9UBF8 2-816 limits assumed): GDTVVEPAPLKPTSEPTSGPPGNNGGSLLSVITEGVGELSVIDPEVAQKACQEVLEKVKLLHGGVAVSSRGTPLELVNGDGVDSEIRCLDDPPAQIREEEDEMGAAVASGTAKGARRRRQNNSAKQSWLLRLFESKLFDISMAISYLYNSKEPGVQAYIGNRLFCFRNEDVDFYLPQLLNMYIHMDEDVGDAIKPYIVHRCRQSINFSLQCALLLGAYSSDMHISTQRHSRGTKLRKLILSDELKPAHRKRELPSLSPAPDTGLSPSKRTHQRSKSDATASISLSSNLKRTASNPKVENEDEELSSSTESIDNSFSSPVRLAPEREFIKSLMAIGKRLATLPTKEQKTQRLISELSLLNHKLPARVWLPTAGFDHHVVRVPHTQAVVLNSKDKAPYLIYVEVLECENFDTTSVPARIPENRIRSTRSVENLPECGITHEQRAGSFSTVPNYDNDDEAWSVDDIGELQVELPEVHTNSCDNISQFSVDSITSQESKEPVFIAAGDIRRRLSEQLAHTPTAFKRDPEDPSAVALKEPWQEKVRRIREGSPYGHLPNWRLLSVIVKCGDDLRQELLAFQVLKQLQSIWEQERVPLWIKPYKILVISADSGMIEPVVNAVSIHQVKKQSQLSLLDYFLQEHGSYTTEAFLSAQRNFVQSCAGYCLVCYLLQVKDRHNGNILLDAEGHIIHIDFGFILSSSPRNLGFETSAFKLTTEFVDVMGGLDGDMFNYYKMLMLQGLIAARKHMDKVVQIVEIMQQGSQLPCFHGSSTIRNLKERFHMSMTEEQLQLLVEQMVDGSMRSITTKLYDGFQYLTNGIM

Compound	inhibition [1] [%]	inhibition [2] [%]	inhibition [3] [%]	inhibition [4] [%]	inhibition [5] [%]	inhibition [6] [%]	inhibition [7] [%]	inhibition [8] [%]	inhibition [9] [%]	inhibition [10] [%]	inhibition [11] [%]	inhibition [12] [%]	inhibition [13] [%]	inhibition [14] [%]	inhibition [15] [%]	inhibition [16] [%]	inhibition [17] [%]	inhibition [18] [%]	inhibition [19] [%]	inhibition [20] [%]
CNC(=O)c1cccc(C#Cc2cncnc2Nc2ccc(OCc3cccc(F)c3)c(Cl)c2)c1	-0.21	-1.88	0.32	0.38	-2.56	0.74	-1.1	1.78	1.45	0.36	2.62	0.55	-7.19	2.99	10.1	-3.42	-9.45	0.53	-0.35	4.53
CCNC(=O)O[C@H]1CN[C@H](C#Cc2cc3ncnc(Nc4ccc(OCc5cccc(F)c5)c(Cl)c4)c3s2)C1	0.98	-1.03	-0.8	3.18	29	2.96	17.2	-1.09	0.43	0.82	-0.72	0.52	-3.06	0.94	-1.06	2.78	-6.68	3.34	1.97	2.87
CS(=O)(=O)CCNCc1ccc(-c2ccc3ncnc(Nc4ccc(OCc5ccccc5)c(C(F)(F)F)c4)c3c2)o1	2.8	-2.41	-1.93	4.02	4.89	0.55	2.2	-0.29	1.06	0.51	3.88	-1.22	0.8	10.8	4.64	5.21	0.84	9.46	10.4	6.52
Fc1ccc(-c2cc(-c3c[nH]nc3-c3ccccn3)ccn2)cc1	3.28	-0.82	1.31	4.44	3.51	2.06	3.22	-6.09	-0.81	1.6	-2.44	-0.74	-0.12	3.83	11.9	5.34	3.99	5.76	9.85	8.65
CC(=O)Nc1cccc(C#Cc2cncnc2Nc2ccc(OCc3cccc(F)c3)c(Cl)c2)c1	1.97	-1.41	-3.44	1.85	1.66	2.58	0.8	-0.32	-1.07	-0.47	-1.15	-0.41	-2.47	-0.51	-4.66	3.13	-2.41	2.6	-1.07	0.8
c1ccc(-c2nc3n(c2-c2ccc4c(c2)OCO4)CCC3)nc1	1.88	-0.51	-1.84	5.05	7.23	6.67	8.16	-3.19	-2.19	-1.79	0.44	-0.36	0	0.8	1.12	0.69	-5.83	3.06	-0.72	1.33
COc1ccc(CNC(=O)c2ccc(-c3cc(-c4nnc(C)o4)ccc3C)cc2)cc1	2.59	2.79	9.14	0.29	-1.87	-0.28	-2.1	3.82	0.88	1.51	-0.2	1.04	0.14	6.07	16.4	2	7.25	1.12	4.56	5.88
